Among the data in PubChem BioAssay are composite z-score and z-score values, retold here.

The test system of assay [1] is Plasmodium falciparum Sir2 (PF13_0152, Sir2A). In words: Plasmodium falciparum Sir2A binding compounds – biochemical, small-molecule microarray, 635 nm fluorescence, primary screen (AID 1098).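 Note: score merges spot fluorescence intensity with its signal-to-noise ratio.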 Particulars: fluorescence 635 nm, higher = more signal.
The nature of assay [2]: probe aDKK1 binding to arrayed compounds – biochemical, biotinylated probe, 635/667 nm fluorescence, primary screen (AID 1099).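 Note: score merges 667nm spot fluorescence with signal to noise across triplicate slides.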 Particulars: small-molecule microarray, higher = more signal.
A short description of assay [3]: probe aCHRDL2 binding to arrayed compounds – biochemical, biotinylated probe, 635/667 nm fluorescence, primary screen (AID 1100). Particulars: small-molecule microarray, higher = more signal.
A short description of assay [4]: change in splice reporter luminescence, either direction, cell-based, HEK293, spliceosome inhibition project, primary screen (AID 1101).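 Note: HEK293 cells carrying a splicing-competent luciferase reporter gene; test concentration not given here.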 Particulars: HEK293 splicing luciferase reporter, 24 h, higher = more signal, called active from +8 up or from −8 down. For orientation: A reporter such as luciferase makes a cellular process visible.
Assay [5] has as its target Fibroblast growth factor 10 (Homo sapiens) (UniProt O15520). In words: compounds binding fibroblast growth factor 10 – biochemical, small-molecule microarray, 635 nm fluorescence, primary screen (AID 1102). Particulars: FGF10 binding, fluorescence 635 nm, higher = more signal.
The test system of assay [6] is glycogen synthase kinase-3 (GSK3A per assay name; protocol says GSK3B). The experiment in a line: compounds binding glycogen synthase kinase-3 – biochemical, small-molecule microarray, 635 nm fluorescence, GSK3A, primary screen (AID 1103). Note: the record names both GSK3A and GSK3B. Particulars: fluorescence 635 nm, higher = more signal.
The target of assay [7] is Epidermal growth factor receptor (Homo sapiens) (UniProt P00533). In words: compounds binding epidermal growth factor receptor – biochemical, small-molecule microarray, 635 nm fluorescence, primary screen (AID 1104).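 Note: score merges 667 nm emission intensity with spot signal to noise over triplicate slides.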 Particulars: EGFR binding, higher = more signal.
Sequence of Epidermal growth factor receptor (Homo sapiens) (P00533 whole entry, looked up): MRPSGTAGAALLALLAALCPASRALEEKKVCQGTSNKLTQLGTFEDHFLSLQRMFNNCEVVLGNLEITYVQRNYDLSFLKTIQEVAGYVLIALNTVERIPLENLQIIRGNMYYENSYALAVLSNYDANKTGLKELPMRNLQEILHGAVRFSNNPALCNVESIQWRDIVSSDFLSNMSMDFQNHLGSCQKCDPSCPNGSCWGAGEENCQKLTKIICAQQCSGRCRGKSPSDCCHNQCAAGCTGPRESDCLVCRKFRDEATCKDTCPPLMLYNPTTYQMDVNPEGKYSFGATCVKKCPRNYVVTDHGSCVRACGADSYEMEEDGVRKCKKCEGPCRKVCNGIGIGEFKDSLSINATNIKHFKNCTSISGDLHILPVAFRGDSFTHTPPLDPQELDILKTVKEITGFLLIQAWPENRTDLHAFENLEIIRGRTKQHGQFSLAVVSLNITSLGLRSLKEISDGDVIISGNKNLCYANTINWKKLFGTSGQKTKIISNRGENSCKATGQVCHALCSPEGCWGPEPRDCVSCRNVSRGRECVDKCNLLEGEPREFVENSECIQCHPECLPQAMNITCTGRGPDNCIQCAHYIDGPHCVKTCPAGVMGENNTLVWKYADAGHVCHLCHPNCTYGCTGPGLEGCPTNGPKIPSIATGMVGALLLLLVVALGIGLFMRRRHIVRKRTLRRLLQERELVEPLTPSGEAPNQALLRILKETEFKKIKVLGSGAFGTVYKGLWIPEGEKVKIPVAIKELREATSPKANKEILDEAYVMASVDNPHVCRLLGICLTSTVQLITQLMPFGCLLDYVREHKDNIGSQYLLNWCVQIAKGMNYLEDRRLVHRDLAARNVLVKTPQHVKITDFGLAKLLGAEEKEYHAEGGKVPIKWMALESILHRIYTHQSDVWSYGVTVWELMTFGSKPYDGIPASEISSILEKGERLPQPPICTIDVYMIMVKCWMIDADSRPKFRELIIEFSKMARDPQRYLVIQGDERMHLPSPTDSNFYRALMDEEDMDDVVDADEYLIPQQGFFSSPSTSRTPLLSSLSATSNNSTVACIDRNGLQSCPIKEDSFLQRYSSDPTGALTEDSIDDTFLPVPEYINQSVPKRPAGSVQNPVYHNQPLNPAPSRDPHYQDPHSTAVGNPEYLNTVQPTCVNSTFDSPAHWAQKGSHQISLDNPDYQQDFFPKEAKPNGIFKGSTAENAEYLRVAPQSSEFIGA
Assay [8] addresses Follistatin-related protein 3 (Homo sapiens) (UniProt O95633). The experiment in a line: compounds binding follistatin-related protein 3 – biochemical, small-molecule microarray, 635 nm fluorescence, primary screen (AID 1105).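 Note: score merges emission near 667 nm and signal to noise per printed spot across three slides.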 Particulars: FSTL3 binding, higher = more signal.
For assay [9], the target named is Dickkopf-related protein 1 (Homo sapiens) (UniProt O94907). The experiment in a line: small molecules binding DKK1 protein – biochemical, small-molecule microarray, 635 nm fluorescence scan, primary screen (AID 1106).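 Note: score merges emission near 667 nm with signal to noise over three replicate slides.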 Particulars: higher = more signal.
Sequence of Dickkopf-related protein 1 (Homo sapiens) (O94907 whole entry, looked up): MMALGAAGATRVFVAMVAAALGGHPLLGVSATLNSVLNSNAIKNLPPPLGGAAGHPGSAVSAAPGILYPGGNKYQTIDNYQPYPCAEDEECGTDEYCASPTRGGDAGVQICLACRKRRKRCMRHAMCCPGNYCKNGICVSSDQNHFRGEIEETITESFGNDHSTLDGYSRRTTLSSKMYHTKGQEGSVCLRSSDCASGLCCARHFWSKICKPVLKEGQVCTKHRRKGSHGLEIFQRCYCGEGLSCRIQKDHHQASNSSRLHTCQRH
Assay [10] has as its system Inhibin beta A chain (activin A). In words: small molecules binding activin A – biochemical, small-molecule microarray, 635 nm fluorescence scan, primary screen (AID 1107).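 Note: mouse activin A protein probed at 4.33 µg/mL on printed slides; score merges bound-protein fluorescence near 667 nm with spot signal-to-noise.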 Particulars: INHBA, higher = more signal.
Assay [11] deals with Human papillomavirus type 1a protein E7 (residues 44-93). In words: small molecules binding HPV E7 44-93 – biochemical, small-molecule microarray, residues 44-93, 635 nm fluorescence, primary screen (AID 1108).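 Note: E7 fragment applied at 1 µg/mL in TBST for 1 h at 4 C; score combines spot fluorescence with its signal to noise ratio.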 Particulars: fluorescence 635 nm, higher = more signal.
Assay [12] is described as follows: hepatitis C replication reporter changes, two-sided – Huh7 cells, luciferase reporter, HCV replication inhibitor project, primary screen (AID 1109).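 Note: huh7 hepatoma cells harbouring a luciferase neomycin HCV replicon reporter; luciferase luminescence as measure of HCV replicon replication; test concentration not given here.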 Particulars: Huh7 HCV replicon luciferase reporter, 48 h; higher = more signal.
Assay [13] deals with Left-right determination factor 2 (Homo sapiens) (UniProt O00292). The experiment in a line: small molecules binding LEFTY2 protein – biochemical, small-molecule microarray, 635 nm fluorescence scan, primary screen (AID 1110). Particulars: higher = more signal.
Sequence of Left-right determination factor 2 (Homo sapiens) (O00292 whole entry, looked up): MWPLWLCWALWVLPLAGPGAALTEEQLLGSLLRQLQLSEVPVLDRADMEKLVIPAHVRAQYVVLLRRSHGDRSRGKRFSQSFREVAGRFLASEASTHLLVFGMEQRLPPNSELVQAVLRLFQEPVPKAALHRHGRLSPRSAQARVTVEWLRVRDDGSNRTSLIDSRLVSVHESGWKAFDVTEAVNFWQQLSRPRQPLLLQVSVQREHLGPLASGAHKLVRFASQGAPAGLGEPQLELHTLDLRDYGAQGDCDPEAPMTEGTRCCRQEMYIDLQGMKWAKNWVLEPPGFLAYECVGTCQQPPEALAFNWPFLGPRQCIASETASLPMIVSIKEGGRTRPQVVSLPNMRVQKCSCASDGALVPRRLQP
For assay [14], the target named is Calmodulin-1 (Homo sapiens) (UniProt P0DP23). In words: small molecules binding calmodulin-1 with EGTA – biochemical, small-molecule microarray, Cy5-labelled CALM1, profiling panel (AID 1111).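 Note: labelled calmodulin applied in Tris saline Tween buffer holding calcium plus EGTA and DTT.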 Particulars: Cy5-CALM1 binding fluorescence, higher = more signal.
For assay [15] the target is unchanged. The experiment in a line: small molecules binding Ca-loaded calmodulin-1 – biochemical, small-molecule microarray, Cy5-labelled CALM1, plus calcium, artefact control for SMM control-protein annotation, profiling panel (AID 1112).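 Note: score merges spot fluorescence with signal to noise from triplicate slides.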 Particulars: Cy5-CALM1 binding fluorescence, higher = more signal.
The nature of assay [16]: probe aWnt5a binding to arrayed compounds – biochemical, biotinylated probe, 635/667 nm fluorescence, primary screen (AID 1113).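 Note: score merges 667 nm fluorescence intensity with signal-to-noise per printed feature.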 Particulars: small-molecule microarray, higher = more signal.
A short description of assay [17]: probe aShh binding to arrayed compounds – biochemical, biotinylated probe, 635/667 nm fluorescence, primary screen (AID 1114).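 Note: probe is biotin-labelled aShh protein from a stem cell growth factor screen; measures binding of labelled protein to compounds printed on the slide; score merges feature fluorescence at 667 nm with signal-to-noise.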 Particulars: small-molecule microarray, higher = more signal.
Assay [18] is described as follows: probe aNog binding to arrayed compounds – biochemical, biotinylated probe, 635/667 nm fluorescence, primary screen (AID 1115).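 Note: probe is biotinylated aNog protein used at 0.15 µg/mL for 1 h at 4 C; z-score combines 667 nm fluorescence of each spot with its signal to noise.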 Particulars: small-molecule microarray, higher = more signal.
The target of assay [19] is Torsin-1A-interacting protein 1 (Homo sapiens) (UniProt Q5JTV8). The experiment in a line: compound microarray binding of lysate hLAP1 – cell lysate, small-molecule microarray, COS7 lysate, 635/667 nm fluorescence, primary screen (AID 1116). Particulars: 635 nm fluorescence, higher = more signal.
Sequence of Torsin-1A-interacting protein 1 (Homo sapiens) (Q5JTV8 whole entry, looked up): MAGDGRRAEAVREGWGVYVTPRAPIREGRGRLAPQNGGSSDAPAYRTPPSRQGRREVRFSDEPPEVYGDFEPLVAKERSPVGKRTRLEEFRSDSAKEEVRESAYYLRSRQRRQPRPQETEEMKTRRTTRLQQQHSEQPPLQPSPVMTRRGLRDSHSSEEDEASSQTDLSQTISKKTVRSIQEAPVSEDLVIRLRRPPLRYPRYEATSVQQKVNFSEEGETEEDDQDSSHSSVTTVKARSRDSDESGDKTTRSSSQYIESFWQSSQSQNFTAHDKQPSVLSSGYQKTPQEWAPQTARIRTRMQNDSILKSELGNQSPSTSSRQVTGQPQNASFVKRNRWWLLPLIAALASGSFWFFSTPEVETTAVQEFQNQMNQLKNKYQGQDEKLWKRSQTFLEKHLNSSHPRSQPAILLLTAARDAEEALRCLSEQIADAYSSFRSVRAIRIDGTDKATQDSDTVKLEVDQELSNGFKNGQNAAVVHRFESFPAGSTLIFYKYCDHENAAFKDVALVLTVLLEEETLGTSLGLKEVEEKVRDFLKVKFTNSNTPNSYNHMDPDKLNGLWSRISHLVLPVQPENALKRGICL
Assay [20] concerns the target Alpha-bungarotoxin (Bungarus multicinctus) (UniProt P60615). In words: compounds binding labelled alpha-BTX control protein – biochemical, small-molecule microarray, Alexa647 label, 635/667 nm fluorescence, artefact control for SMM control protein annotation, profiling panel (AID 1117). Particulars: alpha-BTX-A647 binding fluorescence, higher = more signal.

The source made the active and inactive calls.

Sequence of Follistatin-related protein 3 (Homo sapiens) (O95633 whole entry, looked up): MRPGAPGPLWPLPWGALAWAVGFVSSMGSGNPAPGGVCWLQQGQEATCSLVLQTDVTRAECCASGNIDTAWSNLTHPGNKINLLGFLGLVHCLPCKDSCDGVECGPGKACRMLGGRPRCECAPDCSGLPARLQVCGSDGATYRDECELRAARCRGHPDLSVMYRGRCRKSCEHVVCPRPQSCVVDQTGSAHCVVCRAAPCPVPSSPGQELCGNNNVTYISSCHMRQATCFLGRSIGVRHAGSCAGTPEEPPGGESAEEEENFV
Sequence of Fibroblast growth factor 10 (Homo sapiens) (O15520 whole entry, looked up): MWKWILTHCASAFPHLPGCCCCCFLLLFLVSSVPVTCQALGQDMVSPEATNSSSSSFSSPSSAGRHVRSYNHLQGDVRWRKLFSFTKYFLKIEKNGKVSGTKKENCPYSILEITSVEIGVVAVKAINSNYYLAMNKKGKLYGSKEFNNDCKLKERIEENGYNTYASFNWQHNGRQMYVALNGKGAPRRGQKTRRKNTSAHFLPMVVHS
Sequence of Alpha-bungarotoxin (Bungarus multicinctus) (P60615 whole entry, looked up): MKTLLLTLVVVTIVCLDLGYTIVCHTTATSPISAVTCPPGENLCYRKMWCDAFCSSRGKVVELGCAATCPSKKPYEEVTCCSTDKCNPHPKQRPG

With `NCCCCCNC(=O)[C@@H]1C[C@@H]2C(=O)NCC(=O)N2[C@@H]1c1ccc(O)cc1`, the composite z-score in assay [1] was 1.15; in assay [2] it was -0.0246; in assay [3], -0.128; in [5], 1.49; in assay [6], 1.32; in assay [7] it was -0.318. Further, the composite z-score in [8] stood at 1.22; in assay [9], 1.63; in assay [10] it was 0.294; in [11], 1.37; in assay [13] it was 1.3; in [14], 0.957. Also, the composite z-score in [15] is 0.281; in assay [16] it was -0.008; in assay [17] it was -0.138; in [18], -0.036; in assay [19], 0.855; in assay [20], 1.15. In addition, the z-score in assay [4] was -0.0882 (inactive); in assay [12], 0.358.
For `CCCCC(=C=CC[C@@H](O)c1ccccc1OCCO)CCO`, the composite z-score in assay [1] is -0.189; in assay [2], 0.0035; in [3] it was 0.001; in [5], 0.209; in [6], -1.3; in assay [7] it was -0.903. In addition, the composite z-score in assay [8] was -0.375; in assay [9] it was -0.382; in assay [10], 0.857; in assay [11] it was -0.0803; in assay [13], -0.855; in assay [14], 0.184. In addition, the composite z-score in assay [15] was 0.23; in assay [16], -0.147; in assay [17], -0.366; in assay [18], -0.034; in assay [19], 0.212; in assay [20], -0.0423. Also, the figures for the z-score in assay [4] and in assay [12] were 0.579 (inactive) and -0.23, respectively.
In the case of `CCN(CC)c1ccc(N2CC=CC34O[C@@H]5/C=C\CCC(C)OC(=O)C5[C@H]3C(=O)N(C(CO)C(C)C)[C@@H]4C2=O)cc1` (stereo not given in full), the composite z-score in assay [1] was 0.492; in [2] it was -0.204; in assay [3] it was 0.0959; in assay [5] it was -0.709; in [6], -0.806; in assay [7], -0.532. For the same compound, the composite z-score in assay [8] was -1.1; in assay [9] it was -0.41; in assay [10], 1.15; in assay [11], -0.0747; in assay [13], -0.896; in assay [14], -0.55. Further, the composite z-score in assay [15] is -0.866; in [16], -0.062; in assay [17] it was 0.214; in assay [18], -0.287; in [19], -0.251; in [20] it was 0.174. Besides, the figures for the z-score in assay [4] and in [12] were -0.208 (inactive) and -0.668, respectively.
Consider `O=C(NCc1ccccc1)[C@@]1(CCS(=O)(=O)c2ccccc2)N=C(c2ccc(OCCCO)cc2)O[C@H]1c1ccccc1`, for which the composite z-score in assay [1] was 0.691; in [2], 0.717; in [3] it was 1.03; in [5] it was 1.28; in assay [6] it was 1.12; in assay [7], -0.304. For the same compound, the composite z-score is 0.866 in [8]; -0.393 in [9]; 0.525 in assay [10]; 1.44 in assay [11]; -0.125 in assay [13]; 1.43 in [14]. Besides, the composite z-score is 0.112 in [15]; 0.111 in [16]; 0.0055 in assay [17]; -0.0597 in [18]; 1.32 in [19]; 2.03 in assay [20]. Besides, the z-score in [4] is 0.0308 (inactive); in assay [12], -2.25.
As for `O=C1C2C=CC(C(O)C(c3ccccc3)c3ccccc3)N(n3cnnc3)C2C(=O)N1Cc1ccccc1` (stereo not given), the composite z-score is 0.55 in assay [1]; -0.0184 in assay [2]; 0.571 in assay [3]; 1.25 in [5]; 1.07 in assay [6]; -1.18 in assay [7]. The composite z-score is 0.439 in [8]; 1.24 in assay [9]; 0.581 in assay [10]; 1.24 in [11]; -0.164 in assay [13]; 0.836 in [14]. In addition, the composite z-score in assay [15] is -0.34; in [16], 0.07; in assay [17], 0.184; in assay [18], 0.976; in assay [19], 1.57; in assay [20], 0.652. Moreover, the z-score in assay [4] is 0.00252 (inactive); in assay [12], -0.832.
